# Results: the supplement of paper PMC6555819
# Assays:
# Assay in all cases: PBM binding z-score (relative to random genomic background probes); higher = stronger binding; sequences stand for … in GC…GCGATTGACAGCGTAGAATGAAGG
# [1] = test system: RARb homodimer (NR concentration 270 nM)
# How it was run: (§1)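 For binding z-scores, the reference was random background probes on custom Agilent 4×180K protein-binding microarrays. These arrays were incubated 1 h with ligand-free nuclear receptor dimers in PBS pH 7.4, 2% milk, 0.02% Triton X-100, 1 mM DTT, 0.2 mg/mL BSA and 0.4 mg/ml salmon testes DNA. Fluorescence was scanned after antibody detection of each partner (one per run) and regression-normalized.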
# [2] = test system: RARg:RXRa (NR concentration 270 nM, RXRa partner concentration 90 nM)
# How it was run: as §1
# [3] = test system: RARg homodimer (NR concentration 270 nM)
# How it was run: as §1
# [4] = test system: RXRa DBDmut IVT, anti-RXR (DBD mutation: RXRa K156A/R161A, NR concentration 90 nM)
# How it was run: as §1
# [5] = test system: RXRa homodimer (NR concentration 180 nM)
# How it was run: as §1
# [6] = test system: THRa:RXRa (NR concentration 90 nM, RXRa partner concentration 90 nM)
# How it was run: as §1
# [7] = test system: THRa homodimer (NR concentration 90 nM)
# How it was run: as §1
# [8] = test system: VDR homodimer (NR concentration 270 nM)
# How it was run: as §1
Sequence,PBM binding z-score [1],PBM binding z-score [2],PBM binding z-score [3],PBM binding z-score [4],PBM binding z-score [5],PBM binding z-score [6],PBM binding z-score [7],PBM binding z-score [8]
TCGAGTAGGTTAGGGGCGTTCAGAATGGCGTCGA,0.347,-0.19,-0.416,0.366,0.0753,0.432,-0.0731,0.527
GCTAGTTGGTCAGTAAAAGGACACACACCGGTCG,2.31,1.15,1.73,-0.384,0.00337,0.856,0.41,0.256
CCTACTGGGCCAAGGTCCTTGATCAGTCAAAGCA,0.00283,-0.396,-0.0984,-1.13,-0.463,-0.0193,-0.503,-0.774
GCTTTTAGATCAAGGTTAAGAAAGACTAAGCTAA,0.302,0.483,0.485,0.874,0.844,1.37,0.0946,-0.0628
GGAACGAGAGCAAAGTTGATAGCATCTGTCGACG,-0.806,-0.113,-0.0315,-0.36,0.334,-0.711,-1.35,-0.396
GATACAGGGTCAAGGCAAGAGTACGCGTATTGAT,3.45,5.5,5.14,2.63,6.28,3.72,1.16,2.31
TTAGCAAGGTGAAAGGTCGTTGATGCACGCCTTG,2.23,4.16,1.75,0.67,5.52,3.02,0.254,1.18
CCTCGGAGGACAGAAGTTCAGAGCTGTCCGCTTT,1.88,1.28,1.36,0.706,-0.0645,0.325,-0.73,0.521
AGTCAAAGTTCAGGACGATGTAACGTAAAGCACG,2.88,3.94,4.82,2.83,2.53,1.92,0.0967,1.75
CGTCCAAGGTGAGAGAGGTCAGTGAATGCCGAGT,4.13,3.38,3.7,0.994,2.89,3.33,1.95,3.07
GACACAGGGTCAAGGCCAGAGTACGCGTATTGAT,3.64,5.52,5.02,2.59,6.19,3.64,0.875,2.13
TCTATTCGTTGATTAGGGCAACCGAAACAGCGGA,0.244,0.485,0.548,0.758,0.477,0.404,0.073,-0.134
AGTCAAAGTTCATCTAGGTAACGTATGATATGCT,3.98,5.57,6,4.68,4.58,3.23,0.203,5.23
CCTACTGGGCCATCACGTCATTGATATCAACGTT,0.0558,0.0905,0.383,-0.0697,-0.108,-0.192,0.107,-0.136
CTCGAAAGTTCGTGCTCAGGTGAGTATACCAAAC,1.55,2.29,1.52,2.83,1.01,2.86,0.851,1.88
CTTCCAAGGTCAATGCTAGGTCAGTGAAAGCATT,4.79,7.32,6.93,3.55,5.39,4.33,3.09,2.95
AGAATGAAGTTACCAAAGATCAGGGAAACGCTTG,-0.995,0.125,0.206,-0.628,0.402,-0.228,-1.02,-0.257
AGAAAGAGGGCAATGAGTTGATAGCACGGGTGGC,1.65,1.64,2.08,1.7,1.07,0.681,-0.101,3.05
GCATGTAGGTAATACAAGGTGAAAGTCCGATTGT,0.748,0.359,0.236,-0.332,0.495,3.96,0.81,-0.301
TCGAGTAGGTTACCAATAGGGCATTCAGCTTTCT,0.965,1.78,0.593,0.262,0.749,0.215,-0.961,-0.368
TAGCCTATGTCAGATCGGGCCAGTATACGCTATA,-0.337,-0.0162,-0.00722,-0.495,-0.0681,1.45,-0.592,-0.48
GGAAAGAGGGCAAGTTGATAGCAGAGTTTGATGG,2.23,2.23,3,1.94,1.43,1.02,0.275,1.93
TCTATTAGTTGATTACGGCAACCGAAACAGCGGA,-0.0417,0.252,0.426,1.38,0.521,0.122,0.312,0.575
CCTAATGGGCCACGAAAGGTCATTGATTCAGTGA,4.85,4.78,4.65,1.17,4.84,3.95,0.853,2.52
TAGCCTAGGTCAGATCGGTCCAGTATACGCTATA,1.89,2.06,3.2,-0.21,1.2,2.97,0.0173,0.23
CTAACTAGGTCATTGACAGGACAGTGAATAGTAA,2.61,4.49,4.43,2.41,2.33,2.85,0.816,1.14
CGTCATAGTTCAAGGTAACGTAACAGAAAGCAGC,2.2,2.96,3.42,2.26,1.99,2.32,1.16,0.917
CCTCGGAGGACAACAGGTGGTCAGAGCTGCCAGA,0.83,0.693,1.32,-0.142,-0.432,0.397,-0.269,-0.187
